# Screens from PubChem BioAssay.
# An excerpt weighted towards active compounds, which were near 3.4% of everything screened.
# HGIII-sPLA2 inh – Inhibits HGIII-sPLA2 liposome hydrolysis, primary screen | Q9NZ20 | QFRET BODIPY PC-A2 liposome hydrolysis, fluorescence | inhibition, % at 12.2 µM | 370,000 tested, 0.56% active | AID 743126;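 active = inhibition above mean plus 3 SD of compounds lying within the high and low control bounds, cut at about 19% in these data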;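 note: 0% = median of test compound wells and 100% = no enzyme DMSO wells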
# PLC-gamma1 inh – blocks human PLC-gamma1 enzyme activity. P19174. purified PLC-gamma1, fluorogenic substrate, fluorescence. inhibition, % at 12.2 µM. 370,000 tested, 0.84% active; in the data active = inhibition above about 9.5%
# ADAM10 inh – ADAM10 inhibition, QFRET primary screen; O14672; recombinant ADAM10, EDANS/DABCYL FRET peptide cleavage, 3 h; inhibition, % at 7 µM; 370,000 tested, 0.62% active;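 active = inhibition above a per-campaign cutoff equal to the mean of compounds falling between control-based bounds plus 3 SD, cut at about 20% in these data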;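 note: 0% = DMSO wells while the 100% control is not disclosed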
# KLK7 zymogen act – activates the human kallikrein-7 zymogen | activation, % at 7 µM | P49862 | purified proKLK7, EDANS-DABCYL substrate fluorescence; 100% is mature enzyme control, 0% vehicle | 370,000 tested, 0.9% active;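 active = activation above the mean of all tested compounds plus 3 SD, computed per campaign excluding outliers beyond control limits, cut at about 13% in these data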
# Target sequence (P49862 whole entry, looked up): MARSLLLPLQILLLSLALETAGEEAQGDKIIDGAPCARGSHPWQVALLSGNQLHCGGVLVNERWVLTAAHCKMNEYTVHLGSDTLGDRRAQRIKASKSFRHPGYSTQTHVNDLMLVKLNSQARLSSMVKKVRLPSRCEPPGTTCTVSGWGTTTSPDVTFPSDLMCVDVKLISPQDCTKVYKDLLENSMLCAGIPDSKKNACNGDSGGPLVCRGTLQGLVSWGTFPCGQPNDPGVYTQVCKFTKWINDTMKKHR
# PLC-beta3 inh – inhibitors of human phospholipase C beta3. Q01970. Purified PLC-beta3, fluorogenic substrate, fluorescence. inhibition, % at 12.2 µM. 370,000 tested, 0.18% active. AID 720704; in the data active = inhibition above about 11%;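 note: 0% = median of compound wells on plate and 100% = full blocker control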
# ADAM17 inh – ADAM17 inhibition, QFRET primary screen; AID 720648; inhibition, % at 6.95 µM; P78536; 370,000 tested, 0.83% active; recombinant ADAM17, EDANS/DABCYL FRET peptide cleavage;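 active = inhibition above the mean of compounds lying between control limits plus 3 SD, set per campaign, cut at about 8.5% in these data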;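 note: 0% = DMSO-only wells as the low control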
# ADAM10 ctr – ADAM10 inhibition, counter-screen for ADAM17 exosite hits; shares compounds with ADAM17 inh; 2,900 tested, 47% active; recombinant ADAM10, EDANS/DABCYL FRET peptide cleavage, 3 h; inhibition, % at 6.95 µM;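 active = mean inhibition over the triplicate runs exceeds the activity threshold set in the earlier primary screen, cut at about 20% in these data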;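 note: 0% = DMSO wells and 100% = marimastat wells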
# ADAM17 confirm – confirmation of inhibitors of human ADAM17. shares compounds with ADAM17 inh. recombinant ADAM17, EDANS/DABCYL QFRET peptide cleavage. inhibition, % at 6.95 µM. 2,900 tested, 65% active;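 active = mean inhibition across replicates above the hit cutoff set in the primary screen, cut at about 8.5% in these data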;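 note: 0% = DMSO wells and 100% = marimastat wells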
# The depositor's hits bear a star; i = inactive; . = no result given.
SMILES,HGIII-sPLA2 inh,PLC-gamma1 inh,ADAM10 inh,KLK7 zymogen act,PLC-beta3 inh,ADAM17 inh,ADAM10 ctr,ADAM17 confirm
CCN1C(=O)/C(=C/c2ccc(C)s2)NC1=S,13,-6,14,0,-13,10*,12,12*
O=C(Nc1cccc2ccccc12)c1ccccc1NS(=O)(=O)c1cccc2cccnc12,5,0,-8,-1,0,-1,.,.
COC(=O)[C@@]12C[C@@H](CC(=O)NCc3cccc4ccccc34)C(=O)N(Cc3ccc4c(c3)OCO4)C1=CCC(C)(C)C2,-18,2,18,0,-2,8.9*,20*,12*
Cc1ccc(NS(=O)(=O)c2cc([N+](=O)[O-])ccc2NNC(=S)Nc2cc(C)ccc2C)c(C)c1,-34,5,20*,0,5,10*,34*,22*
C=CCNC(=O)N1CCC(c2nc3ccc(Cl)cc3[nH]2)CC1,4,6,4,0,4,3,.,.
O=S1(=O)c2ccc(N3CCCC3)cc2Oc2ccccc2CN1Cc1cn(Cc2cccc(F)c2)nn1,-1,2,-2,0,-3,-4,.,.
COc1ccccc1-c1cc(C(=O)Nc2sc3c(c2C#N)CCC(C)C3)c2ccccc2n1 (configuration not stated),11,-5,-8,0,-1,9.9*,-34,2
COc1ccc(CCn2c(=N)c(C(=O)NCC3CCCO3)cc3c(=O)n4cccc(C)c4nc32)cc1 (configuration not stated),3,-32,-110,0,-63,-30,.,.
O=C(CCC(=O)OCC(=O)c1ccccc1)Nc1cccc2cccnc12,-1,6,18,0,2,8.7*,0,1
COc1ccc(CCNC(=O)Cc2ccccc2)cc1OC,0,-1,1,0,-4,0,.,.
OCC1SC(O)C(O)C(O)C1O (configuration not stated),-1,3,-11,0,6,0,.,.
Cc1ccc(S(=O)(=O)Nc2cccc3c2O[C@H](CN(C)Cc2ccc(-c4ccccc4)cc2)[C@@H](C)CN([C@H](C)CO)C3=O)cc1,-34,1,24*,1,2,13*,44*,24*
Cc1ccc2c(c1)NC(=O)C(CC(=O)NCCCN1CCCCC1)O2 (configuration not stated),-1,-1,-9,0,-1,-2,.,.
CC(C)(C)NC(=O)C(c1ccc(O)cc1)N(C(=O)Cn1nnc(-c2ccc(F)cc2)n1)c1ccccc1F (configuration not stated),-39,3,16,0,2,9.9*,39*,18*
CCCCOC(=O)c1ccc(NC(=O)COC(=O)CN2C(=O)NC3(CCCC3)C2=O)cc1,-10,1,5,0,-3,9.2*,21*,13*
COc1ccc(-n2c(SCC(=O)Nc3ccc(OCc4ccccc4)cc3)nnc2-c2ccc(C)cc2)cc1,0,4,-3,0,0,0,.,.
CN(C)S(=O)(=O)c1cccc(C(=O)N/N=C\c2ccccc2)c1,4,0,-3,0,-2,-2,.,.
CCCCCCCCN1C(=O)[C@@H](CC(=O)NCC23CC4CC(CC(C4)C2)C3)C[C@@]2(C(=O)OC)C1=C[C@H](C1CCCC1)O[C@@H]2C,10,3,1,0,0,-5,.,.
O=C(CSc1nnc(SCc2cccc3ccccc23)s1)N/N=C/c1c[nH]c2ccccc12,-9,3,16,-1,1,12*,17,9.9*
CSc1ccc(S(=O)(=O)Nc2ccc(S(=O)(=O)Nc3ccc(C)cc3)cc2)cc1,-119,-1,10,0,0,7,.,.
COC(=O)C1=C(C)N(Cc2cccc(C(F)(F)F)c2)C(=NCc2ccc3c(c2)OCO3)NC1c1ccc(F)cc1 (configuration not stated),14,7,-7,0,0,9.9*,19,12*
COc1ccc(-c2cc(C(F)(F)F)n3nc(C(=O)NCCN4CCOCC4)cc3n2)cc1,6,i,-424,-11,i,-150,.,.
